CYP2C9 inhib = blockers of cytochrome P450 2C9 activity – biochemical, luminescence, ADME assay, primary screen; P11712; CYP2C9 Supersomes, luciferin-H conversion; inhibition, % at 5 µM; 20% of 96,000 active; AID 777, 2007;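 active = blocking of liver enzyme CYP2C9 beyond about 50% at 5 µM, limit read from the data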
sEH inh = soluble epoxide hydrolase inhibitors, primary screen, biochemical, human sEH; Bifunctional epoxide hydrolase 2 (Homo sapiens), P34913; recombinant human sEH enzymatic activity assay; inhibition, % at 2 µM; 0.34% of 91,000 active; AID 707, 2007; in the data active = inhibition above about 80%
Target sequence (P34913 whole entry, looked up): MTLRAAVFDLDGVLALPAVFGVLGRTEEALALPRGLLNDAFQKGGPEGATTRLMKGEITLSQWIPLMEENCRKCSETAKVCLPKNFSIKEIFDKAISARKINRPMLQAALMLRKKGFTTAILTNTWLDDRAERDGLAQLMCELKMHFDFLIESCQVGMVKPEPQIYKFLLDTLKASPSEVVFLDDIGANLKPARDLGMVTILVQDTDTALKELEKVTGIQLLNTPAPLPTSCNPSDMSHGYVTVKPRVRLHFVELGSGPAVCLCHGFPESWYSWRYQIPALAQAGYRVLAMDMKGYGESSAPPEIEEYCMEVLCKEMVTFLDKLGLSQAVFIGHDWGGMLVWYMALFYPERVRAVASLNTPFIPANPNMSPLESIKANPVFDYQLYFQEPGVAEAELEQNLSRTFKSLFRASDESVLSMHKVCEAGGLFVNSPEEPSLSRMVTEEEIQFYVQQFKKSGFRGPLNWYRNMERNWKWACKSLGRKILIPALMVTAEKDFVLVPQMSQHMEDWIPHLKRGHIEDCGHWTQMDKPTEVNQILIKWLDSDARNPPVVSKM
CYP2C9 act = human CYP2C9 activators, primary screen, biochemical, luminescence; Cytochrome P450 2C9 (Homo sapiens), P11712; recombinant CYP2C9, luciferin-H conversion; active compounds read high; factor 1 = untreated enzyme, 0 = blocked; activation factor at 5 µM; 1.4% of 96,000 active;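 active = activation factor of 2 or more for CYP2C9 at a 5 µM dose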
CYP2C19 inh = blockers of cytochrome P450 2C19 activity – biochemical, luminescence, ADME assay, primary screen. P33261. CYP2C19 Supersomes, luciferin-H EGE luminescence, 30 min. inhibition, % at 5 µM. 21% of 96,000 active. AID 778, 2007;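 active = CYP2C19 inhibition above a set limit at 5 µM in the primary screen, cut at about 50% in these data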
sEH act = soluble epoxide hydrolase activators, primary screen, biochemical, human sEH; purified human sEH enzymatic activity, activator screen; activation, % at 2 µM; Bifunctional epoxide hydrolase 2 (Homo sapiens), P34913; 0.04% of 91,000 active; in the data active = activation above about 37%
CYP2C19 act = human CYP2C19 activators, primary screen, biochemical, luminescence; activation factor at 5 µM; 96,000 tested, under 10 active; AID 1025, 2008; recombinant CYP2C19, luciferin-H EGE luminescence; active compounds read high; 0 = fully inhibited enzyme, 1 = untreated enzyme; Cytochrome P450 2C19 (Homo sapiens), P33261;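 active = activation factor of at least 2 at 5 µM in the primary screen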
Each line names hits and unclear results; the compound was inactive in the other large screens. A selection: hits, their analogues and other compounds. The true share with any hit is near 27%.

CC(C)c1ccc(NC(=S)NCc2cccs2)cc1	none
COc1cccc(/C=N/NC(=O)c2[nH]c(C)c(C(=O)N/N=C/c3cccc(OC)c3O)c2C)c1O	none
COC(=O)c1cccc(CSc2nnc(C)s2)c1	CYP2C19 inh 62.5
CCOc1ccccc1C1C(C(=O)Nc2ccccc2OC)=C(C)Nc2nc(CCCO)nn21 (stereo unspecified)	none
CN(Cc1ccc(-n2cccn2)cc1)C(=O)c1cnn2c1NC(c1ccco1)CC2C(F)(F)F (stereo unspecified)	CYP2C9 inhib 78.2
CC(C)NC(=O)c1cnc(Sc2ncc(C(F)(F)F)cc2Cl)n1C	CYP2C9 act 2.1
COc1ccccc1CNC(=O)CN(c1ccc(C)cc1)S(=O)(=O)c1c(C)nn(C)c1C	CYP2C9 inhib 81, CYP2C19 inh 70 (no result: sEH inh, sEH act)
Cc1sc2nc3n(c(=O)c2c1C)NC(=O)CC3	none (no result: CYP2C9 inhib, CYP2C9 act, CYP2C19 inh, CYP2C19 act)
Cc1cc(/C=C(/C#N)c2cccc(Cl)c2)c(C)n1C	none
COc1ccc(C2=Nn3c(nnc3-c3ccco3)SC2)cc1	CYP2C9 inhib 64, CYP2C19 inh 56
CCOC(=O)c1ccccc1NC(=O)CN(c1ccccc1)S(=O)(=O)N(C)C	CYP2C9 inhib 94, CYP2C19 inh 86
O=c1[nH][nH]c(-c2ccccc2)c1C=Nc1ccc(Cl)cc1	none
Cc1cccc(NC2(C(F)(F)F)N=C3SCCN3C2=O)n1 (stereo unspecified)	none
CCOC(=O)c1sc(NC(=O)CSc2ncn(-c3ccccc3)n2)nc1C	none
CCOC(=O)CSC1=C(C#N)C(C)C2=C(CCCC2=O)N1 (stereo unspecified)	CYP2C19 inh 94
CC(NC(=O)Cn1cc2c(n1)CCCCC2)c1ccccc1 (stereo unspecified)	none (no result: sEH inh, sEH act)
COc1ccc(-c2c(C#N)c(SCC(=O)Nc3ccccc3)nc3c2CCCC3)cc1	none (no result: CYP2C9 inhib, CYP2C9 act, CYP2C19 inh, CYP2C19 act)
CCOc1ccc(N(C(C)C(=O)NCc2ccco2)S(C)(=O)=O)cc1 (stereo unspecified)	CYP2C9 inhib 53.9, CYP2C19 inh 78.3
O=C(O)Cn1nnnc1-c1ccc(F)cc1	none
CCC(C)NC(=O)CSc1nc(-c2cccs2)cc(C(F)(F)F)n1 (stereo unspecified)	CYP2C9 inhib 88, CYP2C19 inh 97
COc1cc(OC)c(OC)cc1CN1CCN(S(=O)(=O)c2ccc(F)cc2)CC1	none
CN1/C(=C\C=Nc2ccc3ccccc3c2)C(C)(C)c2ccccc21	none
CC1=C(C#N)C(c2cccnc2)C2=C(CC(C)(C)CC2=O)N1 (stereo unspecified)	none (no result: sEH inh, sEH act)
COCC(N)(c1ccccc1)c1nc2ccccc2n1C (stereo unspecified)	CYP2C19 inh 52.0
Cc1onc(-c2ccccc2)c1C(=O)NCc1cccnc1	CYP2C19 inh 59 (no result: sEH inh, sEH act)
Cc1cccc(-c2nc(CSCC(=O)N3CCN(Cc4ccc5c(c4)OCO5)CC3)c(C)o2)c1	CYP2C19 inh 70 (no result: sEH inh, sEH act)
CC(=O)Nc1cc(C(=O)N2CCCC2)ccc1Sc1ccc(C)cc1	CYP2C19 inh 65
c1ccc(CNc2c3c(nc4ncnn24)CCCC3)nc1	none
C=CCn1c(N)c(C(=O)OC(C)(C)C)c2nc3ccccc3nc21	CYP2C9 inhib 77, CYP2C19 inh 63
N#Cc1ccccc1NC(=O)CC1CCCCC1	CYP2C19 inh 58
CCOC(=O)c1c(NC(=O)CC)sc(C(=O)N2CCCCC2)c1C	CYP2C9 inhib 56.9, CYP2C19 inh 74.8
COc1ccc(Cl)cc1NC(=O)C(C)Sc1nncn1C (stereo unspecified)	none
Cc1nnc(C)n1/N=C/c1ccc(O)cc1	none
O=C(c1ccc2nccnc2c1)N1CCN(Cc2ccc3c(c2)OCO3)CC1	none (no result: sEH inh, sEH act)
Cc1ccc2[nH]c(=O)c(CN(CCO)Cc3nnnn3CCc3ccccc3)cc2c1	CYP2C19 inh 71
Cc1ccc(CCNC(=O)C2CCCN(S(=O)(=O)c3c(C)nn(C)c3C)C2)cc1 (stereo unspecified)	none
CCC(Sc1nc2ccccc2s1)C(=O)Nc1cc(C)on1 (stereo unspecified)	none (no result: CYP2C9 inhib, CYP2C9 act, CYP2C19 inh, CYP2C19 act)
CC1(C)Cc2c(c(N3CCOCC3)nc3sc(C(=O)N4CCCCC4)c(N)c23)CO1	none (no result: sEH inh, sEH act)
Nc1nnc(SCc2ccccc2Cl)s1	CYP2C19 inh 68
CC(C)Oc1ccc(C(=O)N2CCCC2C(=O)O)cc1 (stereo unspecified)	none
CC(C)C(=O)Nc1nnc(CCc2nnc(NC(=O)C(C)C)s2)s1	none (no result: CYP2C9 inhib, CYP2C9 act, CYP2C19 inh, CYP2C19 act)
CCOC(=O)C1C(=O)NC(SC)=C(C#N)C1c1ccccc1F (stereo unspecified)	CYP2C19 inh 90.9 (no result: sEH inh, sEH act)
c1ccc(C(c2nnnn2C2CCCC2)N2CCCCCC2)nc1 (stereo unspecified)	CYP2C19 inh 51.9
O=C(c1cccs1)N1CCN(c2ccc(F)cc2)CC1	none
CCC(=O)Nc1nc(C)c(C(=O)NC2CCCCC2)s1	none (no result: CYP2C9 inhib, CYP2C9 act, CYP2C19 inh, CYP2C19 act)
Cc1c(C(=O)N2CC(C)OC(C)C2)oc2ccccc12 (stereo unspecified)	none (no result: sEH inh, sEH act)
O=S(=O)(c1ccc(Cl)cc1)N1CCN(c2ccc(N3CCOCC3)nn2)CC1	none (no result: sEH inh, sEH act)
CCOc1ccc(CNC(=O)NS(=O)(=O)c2ccc(OC)cc2)cc1	none (no result: sEH inh, sEH act)
Cc1cccc(-n2c(CCCN3C(=O)c4ccccc4C3=O)nc3ccccc3c2=O)n1	CYP2C19 inh 52
Nc1ccc(Oc2ccc3nc(-c4ccccc4)c(-c4ccc([N+](=O)[O-])cc4)nc3c2)cc1	CYP2C9 inhib 56
Cc1ccc(NC(=O)c2ccc(OC(=O)c3ccco3)cc2)cc1	none
CC(=O)Nc1ccc(S(=O)(=O)N2CCN(CC(=O)NC3CCCC3)CC2)cc1	none
CCc1cc2c(cc3c(=O)n(CC(=O)NCCCN(CC)CC)nc(CC)n32)s1	none
N=c1cc(C2(O)CCCCC2)n2c(nc3ccccc32)s1	CYP2C9 inhib 58
Cc1ccc(-c2nc(CSCC(=O)NCc3cccnc3)c(C)o2)cc1	none
CCOC(=O)N1CCC2(CC1)CC(=O)c1c(ccc3oc(C(=O)O)c(C)c13)O2	none (no result: sEH inh, sEH act)
N#CC(c1ccc(F)cc1)c1ccc(C(=O)c2ccccc2)cc1 (stereo unspecified)	CYP2C9 inhib 90.8, CYP2C19 inh 75.8
CC(CCc1ccccc1)NC(=O)c1cccnc1 (stereo unspecified)	none
COc1ccccc1CO/N=C/NC(=O)c1c(OC)ccnc1Oc1ccc(F)cc1	CYP2C9 inhib 77, CYP2C19 inh 97
O=C(CN1CCCCC1)Nc1ccc(S(=O)(=O)NC2CCCCC2)cc1	CYP2C9 inhib 72 (no result: sEH inh, sEH act)
CC(C)c1nnc(SCC(=O)NCc2ccc3c(c2)OCO3)n1C	none (no result: CYP2C9 inhib, CYP2C9 act, CYP2C19 inh, CYP2C19 act)
O=c1[nH]c(NCc2ccco2)nnc1Cc1ccccc1Cl	CYP2C9 act 2.5
